Bioassay records as filed in PubChem.
Compounds with a hit are over-represented: about 2.9% of the library has one in this group of screens.
H9c2 protect: myocardial damage modulation in H9c2 cells | H9c2 cardiomyocytes, H2O2 injury protection, ATPLite, 2 h | protection from H2O2 cell death, % at 20 µM | 360,000 tested, 0.63% active | AID 588492;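 active means compounds giving at least 50% protection of heart cells from peroxide-induced death in the single-dose screen, raw or plate-pattern-corrected value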;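 further: 0% = DMSO wells with peroxide and 100% = DMSO wells without peroxide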
Myeloid diff 2: compounds promoting myeloid differentiation. calls only at 10 µM. 360,000 tested, 1% active. ER-HoxA9 myeloid progenitors, lysozyme-GFP differentiation, flow cytometry;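 active means normalized GFP-positive differentiation at or above the plate's own cutoff, the solvent-only control mean plus 3 SD; inconclusive means no clear call, values can overlap the other calls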;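 further: cells exposed to compound for four days before flow analysis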
ABHD5-PLIN5 inh: ABHD5-PLIN5 protein interaction inhibition | AID 602281 | inhibition, % at 4 µM | Q00G26+Q8WTS1 | Split G. princeps luciferase complementation, luminescence, 4 h | 360,000 tested, 0.78% active;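 active means inhibition above the mean inhibition across every tested compound plus 3 SD, cut at about 22% in these data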;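 further: 0% = DMSO only wells and the 100% control is not disclosed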
Rtt109 Vps75: C. albicans Rtt109 histone acetyltransferase inhibition. purified Rtt109/Vps75, ThioGlo CoA-SH fluorescence, 4 h. Q5AAJ8. AID 540336. inhibition, % at 34.9 µM. 330,000 tested, 0.16% active;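 active means inhibition of at least 50% in every replicate; inconclusive means best replicate reaches 50% inhibition but some replicates fall short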
HGIII-sPLA2 inh: Inhibits HGIII-sPLA2 liposome hydrolysis, primary screen. Q9NZ20. QFRET BODIPY PC-A2 liposome hydrolysis, fluorescence. inhibition, % at 12.2 µM. 370,000 tested, 0.56% active. AID 743126;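 active means inhibition above mean plus 3 SD of compounds lying within the high and low control bounds, cut at about 19% in these data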;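 further: 0% = median of test compound wells and 100% = no enzyme DMSO wells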
DAGLB inhibitor: blocks human DAGLB lipase activity | Q8NCG7 | HEK293T DAGLB membrane lysate, EnzChek fluorogenic substrate | inhibition, % at 5.17 µM | 340,000 tested, 0.059% active; in the data active means inhibition above about 34%;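 further: 0% = enzyme with vehicle and 100% = wells lacking enzyme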
Target sequence (Q8NCG7 whole entry, looked up): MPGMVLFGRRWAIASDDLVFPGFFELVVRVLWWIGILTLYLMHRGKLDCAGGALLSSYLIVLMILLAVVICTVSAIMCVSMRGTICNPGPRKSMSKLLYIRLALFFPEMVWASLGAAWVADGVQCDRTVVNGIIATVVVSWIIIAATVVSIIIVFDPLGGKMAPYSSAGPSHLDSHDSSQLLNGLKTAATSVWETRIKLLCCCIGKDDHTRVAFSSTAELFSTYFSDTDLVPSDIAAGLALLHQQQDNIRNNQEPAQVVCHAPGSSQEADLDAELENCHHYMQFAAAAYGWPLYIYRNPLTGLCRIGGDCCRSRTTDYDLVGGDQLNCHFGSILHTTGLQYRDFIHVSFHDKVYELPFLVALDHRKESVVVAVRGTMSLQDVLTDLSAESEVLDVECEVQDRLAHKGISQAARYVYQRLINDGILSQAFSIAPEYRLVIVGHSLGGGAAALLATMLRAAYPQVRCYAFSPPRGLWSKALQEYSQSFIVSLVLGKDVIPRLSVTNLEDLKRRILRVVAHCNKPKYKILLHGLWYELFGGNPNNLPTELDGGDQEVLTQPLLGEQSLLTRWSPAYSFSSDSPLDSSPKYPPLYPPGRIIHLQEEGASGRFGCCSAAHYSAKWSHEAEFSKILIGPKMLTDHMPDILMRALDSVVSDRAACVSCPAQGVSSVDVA
ABHD5-PLIN5 conf: ABHD5-PLIN5 interaction inhibition, confirmed; shares compounds with ABHD5-PLIN5 inh; biochemical ABHD5-PLIN5 interaction, luminescence; inhibition, % at 4 µM; 2,200 tested, 67% active; in the data active means inhibition above about 23%;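 further: 0% = DMSO vehicle wells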
HNF4 split-luc: HNF4 split-luciferase signal hit, counter-screen; inhibition, % at 4 µM; shares compounds with ABHD5-PLIN5 inh; 2,200 tested, 77% active; HNF4 dimerization, luminescence, biochemical; AID 651674;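 active means mean inhibition across replicate wells exceeding the computed hit threshold, cut at about 13% in these data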;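 further: light from luciferase halves that rejoin when HNF4 fusion proteins dimerize; 0% = DMSO only wells and the 100% control is not given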
Active calls of the source: *; i = inactive; ? = inconclusive; . = no result shown; + = active, no number; ! = a repeat was not active.

SMILES	H9c2 protect	Myeloid diff 2	ABHD5-PLIN5 inh	Rtt109 Vps75	HGIII-sPLA2 inh	DAGLB inhibitor	ABHD5-PLIN5 conf	HNF4 split-luc
Cc1ccnc(NS(=O)(=O)c2ccc(C(C)(C)C)cc2)c1	.	.	.	.	-6	.	.	.
Cn1cnc([N+](=O)[O-])c1S(=O)(=O)Oc1ccc(Cl)cc1	-30	?	73*	12	13	-11	85*	104*
CCCC(=O)N(C1CC(C)C(C#N)(C#N)C1(C#N)C#N)N(C)C (stereo unspecified)	-7	i	36*	11	13	3	59*	101*
CC1CCCN(CC(=O)Nc2ccc(S(=O)(=O)N3C(C)CCCC3C)cc2)C1 (stereo unspecified)	0	i	-5	.	-9	-2	.	.
O=C(Nc1ccc2c(c1)OCCO2)C(c1ccccc1F)n1c(=O)c(-c2ccco2)nc2ccccc21 (stereo unspecified)	.	i	26*	.	1	.	32*	10
O=C1CC(Sc2nnnn2-c2ccccc2)C(=O)N1c1cccc(Cl)c1 (stereo unspecified)	-38	.	37*	-6	-13	-2	62*	104*
Brc1ccc2nc(-c3ccco3)c(CC3CCCCC3)n2c1	-6	i	24*	.	0	.	28*	38*
COc1ccc(NC(=O)CSc2nnc3ccc(-c4ccccn4)nn23)cc1OC	3	i	8	1	6	2	.	.
O=C(/C=C/c1cccc([N+](=O)[O-])c1)c1ccco1	4	i	71*	-7	3	-1	97*	97*
COc1cc(/C=C(\C#N)C(=O)NC2CCCCC2C)ccc1OS(=O)(=O)c1ccc(C)cc1 (stereo unspecified)	-6	i	38*	-1	1	-2	67*	49*
O=C(NCc1ccccc1)C(c1ccc(-c2ccccc2)cc1)n1c(=O)c(-c2ccco2)nc2ccccc21 (stereo unspecified)	.	i	87*	.	8	.	75*	14*
CCc1nnc(NC(=O)c2nc(S(=O)(=O)Cc3ccc(C)cc3)ncc2Cl)s1	-16	?	25*	?	-1	1	68*	43*
Fc1ccc(-[n+]2nc(Nc3ccccc3)sc2-c2c3ccccc3cc3ccccc23)cc1	-11	i	25*	-4	1	21	4	6
COc1ccccc1C1CC(c2cccs2)=Nc2ccccc2S1 (stereo unspecified)	0	i	45*	?	-9	-13	-5	5
O=C(Cn1sc2ccccc2c1=O)Nc1ccc(F)cc1	-32	i	58*	.	5	-1	69*	115*
O=C(Nc1nnc([C@H]2C[C@H](O)[C@@H](CO)O2)s1)Nc1cccc2c1CCCC2	2	i	-1	.	-5	.	.	.
C[N+](C)(C)CCNC(=O)c1ccccc1	.	i	-2	.	11	.	.	.
O=C1C=CC(=Nc2cccc3c2C(=O)c2ccccc2-3)O1	-2	i	6	-4	.	-7	.	.
Cc1cc(C(=O)N2CCCC(CNS(=O)(=O)c3cccs3)C2)nn1C (stereo unspecified)	-8	i	2	2	-5	0	.	.
CSc1ccc(Cl)c(C(=O)OCC(=O)NCc2ccco2)c1	-4	i	34*	8	-3	-4	17	18*
O=S(=O)(c1cccc(-c2n[nH]c(=S)n2-c2cccc(C(F)(F)F)c2)c1)N1CCOCC1	-1	i	-13	4	16	-2	.	.
CCOC(=O)C1CCN(C(C(=O)NC2CCCC2)c2ccc(C)cc2)CC1 (stereo unspecified)	6	i	-4	-6	9	-7	.	.
Cc1ccc(C)c(S(=O)(=O)N2CCCCC2CCNC(=O)C(=O)NCc2cccnc2)c1 (stereo unspecified)	-4	i	4	-10	6	-1	.	.
CCOC(=O)Cc1csc(NC(=O)NC2(C(F)(F)F)Oc3ccccc3O2)n1	50*	i	26*	20	-2	-1	62*	91*
CCCC1=NN(C(=O)C(=O)Nc2ccc(Br)cc2)C(O)(C(F)(F)F)C1 (stereo unspecified)	-13	i	23*	18	-5	13	37*	42*
SMILES	H9c2 protect	Myeloid diff 2	ABHD5-PLIN5 inh	Rtt109 Vps75	HGIII-sPLA2 inh	DAGLB inhibitor	ABHD5-PLIN5 conf	HNF4 split-luc
CC(=O)Nc1ccc(NC(=S)Nc2ccc(F)cc2)cc1	-2	i	-4	.	5	0	.	.
O=C1S/C(=C/c2ccc(N3CCOCC3)o2)C(=O)N1Cc1c(F)cccc1Cl	-4	+	25*	-3	0	-7	23*	36*
Cc1cc(NC(=O)CC(F)(F)F)n(-c2ccccc2)n1	3	i	-9	.	-3	-1	.	.
CC(C)N1CC(O)=C(c2nc3ccccc3[nH]2)C1=N	4	i	-4	-10	9	1	.	.
CC(C)C[C@H]1CN(CCCC[C@H]2CNC(=O)C(=O)N2CCc2ccc(O)cc2)C(=O)C(=O)N1CCc1ccccc1	.	i	-8	.	-8	.	.	.
CC(C)(C=O)C1=CC(=O)c2ccccc2C1=O	-32	?	34*	-2	-4	-2	81*	103*
CCC1CCCCN1C(=O)CCS(=O)(=O)c1ccc2c(c1)CCN2C(C)=O (stereo unspecified)	2	i	-3	25	2	-1	.	.
O=C(CCN1CCCC1Cc1ccccc1)c1ccc2c(c1)OCCO2 (stereo unspecified)	-25	i	28*	-1	1	3	25*	87*
O=C(Nc1cccc(C(F)(F)F)c1)/C(=C/c1ccco1)NC(=O)c1cccs1	6	i	30*	5	-6	-3	10	11
CN1C(=O)c2ccccc2C(C(=O)O)C1c1cccc(Cl)c1 (stereo unspecified)	13	i	-6	-6	5	-2	.	.
CCCCc1ccc(NC(=O)c2ccc(N(C)S(C)(=O)=O)cc2)cc1	-7	?	9	0	-6	0	.	.
NC(=NCCCCCCN=C(N)/N=C(\N)Nc1ccc(Cl)cc1)/N=C(\N)Nc1ccc(Cl)cc1	-38	?	34*!	?	-9	7	26*	2
CCOc1cc(N2CCOCC2)c(OCC)cc1NC(=O)c1ccccc1	1	i	-3	-4	4	-4	.	.
C/C(=N\Nc1ccccc1C(=O)O)c1ccncc1	-6	.	14	.	0	1	.	.
O=C(c1ccc(Cl)cc1)C(CN1CCCC1)c1ccccc1 (stereo unspecified)	-23	.	48*	0	-4	18	53*	103*
